Screens from PubChem BioAssay.
Pf growth 48h: Primary qHTS for delayed death inhibitors of the malarial parasite plastid, 48 hour incubation; P. falciparum luciferase growth in erythrocytes, 48 h; AID 504832, 2011; actives 5.9% (n = 310,000); Potency, µM (top dose mostly 28.7 µM), hits mostly inhibitors
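Cell-based growth assay: transgenic P. falciparum expressing firefly luciferase, cultured in red cells within RPMI 1640 containing 0.5% w/v Albumax, 24 mM bicarbonate and gentamycin. A drop in luciferase activity indicates inhibition.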
Pf growth 96h: Primary qHTS for delayed death inhibitors of the malarial parasite plastid, 96 hour incubation. P. falciparum luciferase reporter growth, 96 h. Potency, µM (doses to about 28.7 µM), hits mostly inhibitors. actives 6.9% (n = 320,000). AID 504834, 2011
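Erythrocytes infected with luciferase-expressing P. falciparum were dispensed at 2% hematocrit and 0.05% parasitemia (final), then incubated with compounds 96 hours at 37 C in 5% CO2. Luminescence after detection reagent addition reported growth.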
Sm TGR inh: qHTS Assay for the Inhibitors of Schistosoma Mansoni Peroxiredoxins; Schistosoma mansoni thioredoxin glutathione reductase (TGR), Q962Y6; purified TGR, DTNB reduction, TNB absorbance 405 nm; Potency, µM (series often up to 114 µM), actives largely listed as inhibitors; actives 3% (n = 360,000); further: nearly all actives have a fitted effect of over 60% in size
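First, TGR (20 nM dispensed) and NADPH were mixed with compound. Second, a 15 min room-temperature incubation followed. Third, further NADPH and then DTNB were added to start the reaction. Finally, TNB absorbance was monitored kinetically.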
Shiga inhibitor: A qHTS for Small Molecule Inhibitors of Shiga Toxin. actives 9.2% (n = 290,000). inhibition, % at 38.7 µM. Vero cells, Shiga toxin protein synthesis inhibition reporter. AID 2315, 2010; in the data active means inhibition mostly above about 28%, no sharp cut-off; inactive means mostly below about 43%
NS1 inh: qHTS Assay for Inhibitors of Influenza NS1 Protein Function | Potency, µM (highest dose often 46.1 µM) | actives 0.4% (n = 270,000); calls by dose curve; further: actives are rising curves; nearly all actives have a fitted effect of over 50% in size
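In this qHTS, NS1 from influenza A is expressed in budding yeast, where it slows growth. Cells are switched from glucose to 2% galactose medium (pH 6.0, -URA), treated with compound, and growth recovery is read at OD600.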
Cycloheximide cs: Cycloheximide Counterscreen for Small Molecule Inhibitors of Shiga Toxin; AID 2314, 2010; max response, %; cell reporter, cycloheximide protein synthesis inhibition counterscreen; actives 12% (n = 300,000); in the data active means max response mostly above about 13%, no sharp cut-off; inactive means mostly below about 14%; further: read at 38.3 µM for the half of the compounds with a filed dose
Flu NS1 inh: Assay for Inhibitors of Influenza NS1 Protein Function: Hit Validation. shares compounds with NS1 inh. influenza NS1 function cell assay, 15-point titration. activity change, negative = inhibition, % at 32.9 µM. 1,400 tested, under 10 active; calls by dose curve
PR8 titer: Assay for Inhibitors of Influenza NS1 Protein Function: Influenza virus replication assay in MDCK cells infected with virus A/PR/8/34. MDCK infected influenza A/PR/8/34, virus titer TCID50; stronger effect = lower value. shares compounds with NS1 inh. AID 504647, 2011. actives 30% (n = 95). virus titer (log TCID50), log10 TCID50 at 5 µM; call rule not given here
Large screens that a line does not name were inactive (follow-up assays come after a bar, where shown). A selection: hits, their analogues and other compounds. The true share with any hit is near 21%. Unless noted, the call rests on the fitted dose curve; in most records, active means well fitted curve in the direction sought with a large enough effect; inconclusive means small, poorly fitted or top-dose-only effect, or another doubt; inactive means no such curve, though single readings can be large; an effect the other way counts as inactive or inconclusive.

c1ccc(-c2ccc(C3=Nn4c(Cn5nnc6ccccc65)nnc4SC3)cc2)cc1	Pf growth 48h inconclusive, Pf growth 96h 9.28µM, NS1 inh 12.6µM | Flu NS1 inh inconclusive
Cc1cccc(NC2=Nc3ccccc3N3C2=Nc2c(c(C)nn2-c2ccccc2)C3c2ccc(O)c(O)c2)c1 (centres undefined)	Pf growth 48h inconclusive, Pf growth 96h 11.7µM, NS1 inh 3.55µM | Flu NS1 inh inactive
COc1cc(CNc2ccc3[nH]c(=O)[nH]c3c2)cc(Br)c1OCc1ccccc1F	Sm TGR inh inconclusive, NS1 inh 0.79µM (no result: Pf growth 48h) | Flu NS1 inh inactive
CC(CNC(=O)CN1C(=O)NC2(CCCCC2)C1=O)c1ccccc1 (centres undefined)	none (no result: Shiga inhibitor, NS1 inh, Cycloheximide cs)
CCN(CC(=O)NCc1ccc(Cl)cc1)C(=O)CCc1ccccc1O	none
COc1ccc(-c2cc3ccccc3n2CC(O)CN2CCCCC2)cc1 (centres undefined)	Pf growth 96h inconclusive
COc1ccc(N=C2S/C(=C\c3cc(C)n(C)c3C)C(=O)N2CC(C)C)cc1	Pf growth 48h inconclusive, Pf growth 96h inconclusive, NS1 inh 7.08µM | Flu NS1 inh inactive
COCCOC(=O)C1=C(C)OC(N)=C(C#N)C1c1ccc2c(c1)OCO2 (centres undefined)	none (no result: Pf growth 96h)
O=C(Nc1ccc2c(c1)OCO2)c1ccncc1	Pf growth 96h inconclusive
O=[N+]([O-])c1cccc(N(CC(O)CN2CCCC2)S(=O)(=O)c2ccccc2)c1 (centres undefined)	none
COc1ccc(NC(=O)CN2C(=O)C(C)(C)c3ccccc32)cc1Cl	none (no result: Pf growth 48h, Pf growth 96h, Shiga inhibitor, NS1 inh, Cycloheximide cs)
O=C(NCc1ccc(C(F)(F)F)cc1)C12CN(Cc3ccccc3)CC1C(c1cccc([N+](=O)[O-])c1)=NO2 (centres undefined)	Pf growth 48h 9.3µM, Pf growth 96h 9.3µM, NS1 inh 13µM | Flu NS1 inh inactive
CC1(C)OC(=O)C(=CNCC(O)c2ccccc2)C(=O)O1 (centres undefined)	Pf growth 48h inconclusive, Pf growth 96h inconclusive, NS1 inh 16µM | Flu NS1 inh inactive
CSc1ccc(C(c2c(C)[nH][nH]c2=O)c2c(C)[nH][nH]c2=O)cc1	Pf growth 96h inconclusive, NS1 inh 3.16µM | Flu NS1 inh inconclusive
CCN(CC)C1CCN(C(=O)c2ccc3nc(Cc4ccc(OC)cc4)oc3c2)C1 (centres undefined)	Pf growth 48h inconclusive, Pf growth 96h inconclusive
COc1ccc(-c2csc(Nc3ccc(S(=O)(=O)Nc4cc(OC)nc(OC)n4)cc3)n2)cc1	Pf growth 96h 14.7µM, NS1 inh 12.6µM | Flu NS1 inh inactive | PR8 titer inactive
CCn1c(SCc2cccc(F)c2)nnc1-c1cccnc1	Pf growth 96h inconclusive
C=CCn1c(SCC2=C(C(=O)OCC)C(C)NC(=O)N2)nnc1C1CCCCC1 (centres undefined)	Pf growth 48h 12µM, NS1 inh 11µM | Flu NS1 inh inactive | PR8 titer inactive
CN(CC(=O)Nc1ccccc1Br)C(=O)COc1cccc2c1OC(C)(C)C2	none (no result: Shiga inhibitor, NS1 inh, Cycloheximide cs)
O=C(NCCCn1ccnc1)c1ccc(Br)s1	none
